Test results published in article PMC7826789 (International Journal of Molecular Sciences, 2021).

How the values were obtained:
Settings in all cases: Compound Concentration (nM):1000
NEK3 = test system: NEK3
NEK4 = test system: NEK4
NEK5 = test system: NEK5
NEK6 = test system: NEK6
NEK7 = test system: NEK7
NEK9 = test system: NEK9
NIK = test system: T1, NIK
T1 construct: gene MAP3K14

NIM1 = test system: T2, NIM1
T2 construct: gene MGC42105

NLK = test system: NLK
OSR1 = test system: T3, OSR1
T3 construct: gene OXSR1

PAK1 = test system: PAK1
PAK2 = test system: PAK2
PAK3 = test system: PAK3
PAK4 = test system: PAK4
PAK6 = test system: PAK6
PAK7 = test system: PAK7
PCTK1 = test system: T4, PCTK1
T4 construct: gene CDK16

PCTK2 = test system: T5, PCTK2
T5 construct: gene CDK17

PCTK3 = test system: T6, PCTK3
T6 construct: gene CDK18

PDGFRA = test system: PDGFRA
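Note: KINOMEscan scanMAX binding as percent activity remaining versus control; lower means stronger binding.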

Structure (SMILES)	Percent Control (NEK3) [%]	Percent Control (NEK4) [%]	Percent Control (NEK5) [%]	Percent Control (NEK6) [%]	Percent Control (NEK7) [%]	Percent Control (NEK9) [%]	Percent Control (NIK) [%]	Percent Control (NIM1) [%]	Percent Control (NLK) [%]	Percent Control (OSR1) [%]	Percent Control (PAK1) [%]	Percent Control (PAK2) [%]	Percent Control (PAK3) [%]	Percent Control (PAK4) [%]	Percent Control (PAK6) [%]	Percent Control (PAK7) [%]	Percent Control (PCTK1) [%]	Percent Control (PCTK2) [%]	Percent Control (PCTK3) [%]	Percent Control (PDGFRA) [%]
O=C1Nc2ccc(C(=O)c3ccco3)cc2C1=Cc1cc(Cl)c(O)c(Cl)c1 [GW406108X]	100	83	100	94	100	100	100	93	100	100	100	80	100	100	80	100	100	100	91	79
CCc1ccc(Oc2nccc(-c3c(-c4ccc(F)cc4)ncn3C3CCNCC3)n2)cc1 [SB-242719]	100	96	100	100	100	100	100	83	25	100	100	100	71	100	82	98	87	100	94	100
CC1=C(C(=O)Nc2ccc3[nH]ncc3c2)C(c2ccc(Cl)c(Cl)c2)CC(=O)N1 (centres unmarked) [GSK299115A]	80	89	58	95	87	68	76	79	78	73	94	84	96	82	79	91	85	100	93	100
COC(=O)Nc1nc2ccc(Oc3ccc(NC(=O)Nc4cc(C(F)(F)F)ccc4F)cc3)cc2s1.Cl [GW693917A]	87	83	76	100	100	50	80	79	95	100	100	100	43	100	82	91	74	72	78	11
CN(C)CCNC(=O)Nc1ccc(N(C)c2ccnc(Nc3ccc(CS(C)(=O)=O)cc3)n2)cc1.Cl [GW830900A]	63	100	91	96	93	96	88	88	82	100	99	79	2.1	71	90	71	100	100	100	2
COc1cc(N2CCN(C(C)C)CC2)ccc1Nc1nc(Nc2ccc(F)cc2C(=O)NC[C@@H](O)CO)c2cc[nH]c2n1 [GSK1392956A]	100	100	83	100	100	100	100	96	100	89	100	100	100	100	89	67	82	100	100	91
O=C(Nc1n[nH]c2nc(-c3ccc(O)cc3)c(Br)cc12)C1CC1 [SB-725317]	100	88	100	100	86	98	100	84	54	100	89	60	71	100	100	100	24	62	77	29
COc1ccc2c(-c3ccnc(Nc4cccc(OC(F)(F)F)c4)n3)cnn2n1 [GW810372X]	22	80	7.6	39	3.6	47	96	77	81	100	100	100	100	100	96	100	100	100	99	87
Cc1cc(O)cc(C)c1/C=C/c1cncc(C(N)=O)c1 [GW435821X]	89	86	100	100	100	100	100	100	92	100	99	100	84	100	98	100	100	100	93	18
COc1cc(/C=N/Nc2ncnc3[nH]ncc23)ccc1O [GW578748X]	43	98	100	100	96	100	100	37	100	100	100	97	58	100	100	100	100	100	100	7.6
